The campaign covered roughly 13,000 compounds. About 3,200 (25%) showed an effect of 50% or more. The list shows a part of the results.
Test system: P. falciparum stage V gametocytes
Set-up: BacTiter-Glo ATP luminescence viability of purified stage V gametocytes in 384-well plates, per cent inhibition versus DMSO
Settings: 48 h, 5 µM; inhibitor

Row | Compound | % Inhibition [%]
1 | COc1nc2c(CCN3CC[C@@H](NCc4cc(C#N)c5c(c4)CCO5)[C@@H](O)C3)ccnc2cc1F [TCMDC-135964] | 90.2
2 | N#Cc1nc2ccc(OCCN(Cc3ccccc3C(F)(F)F)c3ccc(C#N)c(C(F)(F)F)c3)cc2s1 [TCMDC-132798] | 33.49
3 | COc1ccc(Cc2nc3c(n2C(C)=O)SC(c2ccc(Cl)c(Cl)c2)=NN3C(C)=O)cc1 [TCMDC-125189] | 18.21
4 | NS(=O)(=O)c1cccc(Br)c1 [TCMDC-123819] | -1.825
5 | O=C(Nc1cccc(-c2ccc(CN3CCC(O)CC3)cc2)c1)c1ccc(Cl)cc1 [TCMDC-132633] | -6.492
6 | COc1ccc(NC(=O)[C@H](Cc2ccccc2)Nc2cc(C)nc(NCc3ccccc3C)n2)cc1 [TCMDC-134904] | -26.59
7 | CN(C)CCCNCc1cn(S(=O)(=O)c2ccccc2Cl)c2ccccc12 [TCMDC-136302] | 105.4
8 | COc1ccc2nccc(N3CCC(NCCNCc4cc5c(cn4)OCCO5)C3)c2n1 (stereo not drawn) [TCMDC-134650] | 71.62
9 | CS(=O)(=O)CCNC(=O)c1ccc(-c2cc3c(Nc4ccc5c(cnn5Cc5ccccc5)c4)ncnc3cn2)o1 [TCMDC-138125] | 1.646
10 | COc1cccc(C(=O)NC(C=Cc2ccccc2)c2cc(Cl)c3cccnc3c2O)c1 (stereo not shown) [TCMDC-125550] | 112.7
11 | O=C(Nc1ccc2oc(-c3ccc(Br)cc3)nc2c1)c1ccc([N+](=O)[O-])o1 [TCMDC-123698] | 17.72
12 | CC(NC(=O)c1ccc(O)c(-c2ccc(Cl)c(Cl)c2)c1)C(=O)NCCN1CCOCC1 (stereo not shown) [TCMDC-140849] | 3.738
13 | COc1ccc(NC(=O)N2CCCN(CCCCCNC(=O)/C=C/c3ccc(C(F)(F)F)cc3)CC2)cc1Cl [TCMDC-136109] | -28.75
14 | CCCCCCCCc1c(C)[nH]c(C)c(Cl)c1=O [TCMDC-137538] | 68.39
15 | O=C(Nc1ccccc1)N(Cc1ccccc1-c1cccc(CNCc2ccc3c(c2)OCO3)c1)C1CCN(Cc2ccccc2)CC1 [TCMDC-140582] | 47.74
16 | COC(=O)CCCCOc1cc(Cc2cnc(N)nc2N)cc(OC)c1OC [TCMDC-138041] | 1.908
17 | CC(=O)C1(c2ccccc2)CCN(CCC2(c3ccc(Cl)c(Cl)c3)CN(C(=O)Nc3cc(F)cc(F)c3)CCO2)CC1 (stereo not shown) [TCMDC-135332] | -16.09
18 | CSC1=NC(=Nc2ccccc2C)C2(CCC(C(C)(C)C)CC2)N1c1ccccc1Cl (stereo not shown) [TCMDC-124136] | 53.76
19 | CCCN1CCN(c2cc(NCC)c3c4c(onc24)-c2ccccc2C3=O)CC1 [TCMDC-123898] | -28.72
20 | O=C(Nc1ccc(C(F)(F)F)cc1)c1cccc(S(=O)(=O)NC2CCN(CC3CCCCC3)C2)c1 (stereo not shown) [TCMDC-132485] | -55.81
21 | CCOc1c(CNCCCNc2nc3ccccc3[nH]2)cc(I)cc1OC [TCMDC-140105] | 34.54
22 | CO/C(=C\C=C\c1cc2cc(Cl)c(Cl)cc2[nH]1)C(=O)Nc1ccc(NCCN(C)C)nc1 [TCMDC-139073] | -22.07
23 | Cc1ccc(NC(=O)c2c(C)noc2-c2snnc2C)cc1 [TCMDC-125783] | 10.03
24 | COc1cccc2cc(C(=O)N[C@@H](CC(C)C)C(=O)N[C@H](C=NN3CCCC3=O)Cc3ccccc3)oc12 [TCMDC-136091] | 20.05
25 | CO/C(=C\C=C\c1cc2cc(Cl)c(Cl)cc2[nH]1)C(=O)NCCCNC12CC3CC(CC(C3)C1)C2 [TCMDC-139077] | 103

Row | Compound | % Inhibition [%]
26 | CC(Cc1ccc(NC(=O)c2ccc(NCCc3ccccc3)cc2)cc1)NCCc1cccc(Cl)c1 (stereo not shown) [TCMDC-139832] | 47.1
27 | CN1CCN(c2cccc(Nc3nccc(NCC(O)c4ccccc4)n3)c2)CC1 (stereo not shown) [TCMDC-136468] | 11.64
28 | O=C(Nc1ccc(C(=O)OCC2CCCCC2)cc1)N[C@@H](Cc1ccc(O)cc1)C(=O)NC1CCN(Cc2ccc(O)cc2)C1 (stereo partly drawn) [TCMDC-135357] | -23.12
29 | COc1cccc(NC(=O)c2cc(C(=O)Nc3cccc(OC)c3)cc([N+](=O)[O-])c2)c1 [TCMDC-125177] | 2.834
30 | CN(C)c1ccc(CN2CCC(NC(=O)c3ccc(-c4cccc(C(F)(F)F)c4)s3)CC2)cc1 [TCMDC-134325] | -44.98
31 | CCC1(C)N=C(N)N=C(N)N1c1ccccc1 (stereo not drawn) [TCMDC-131294] | 1.322
32 | COc1cccc(C2CCN(CCN3CCC(NC(=O)c4ccc(-c5ccc(C#N)cc5)cc4)CC3)CC2)c1 [TCMDC-138860] | -1.987
33 | CC(C)(C)c1ccc(CN2CCC(NC(=O)c3cc(-c4cccc(C(F)(F)F)c4)cs3)C2)cc1 (stereo not drawn) [TCMDC-134475] | 53.3
34 | Cc1cccc(-c2cccc3c(NC(=O)N4CCc5cc6nccc(N7CCN8CCC[C@H]8C7)c6cc54)cccc23)n1 [TCMDC-140053] | -32.82
35 | COc1ccc(C(=O)CCC(=O)N(Cc2ccc(-c3ccc(CNCCc4ccccc4)cn3)cc2)C(C)CN(C)C)cc1F (stereo not drawn) [TCMDC-141554] | 109.3
36 | O=C(/C=C/c1ccc(F)c(C(F)(F)F)c1)N1CCC(CN2CCC(c3c[nH]c4ccccc34)CC2)CC1 [TCMDC-140384] | -23.83
37 | COc1cc2ncnc(Nc3ccc(OC(F)(F)c4ccccc4)cc3)c2cc1OC [TCMDC-131925] | 12
38 | CC(C)Cc1cnc2nc(N)nc(N)c2c1 [TCMDC-137923] | 48.38
39 | COc1ccc(CCN(C)CCOc2ccc(NC(=O)c3cccc4cc5ccccc5nc34)cc2)cc1OC [TCMDC-132112] | -28.68
40 | O=C(Nc1cccc(N2CCC(NCc3cnn(-c4cccc(F)c4)c3)CC2)c1)c1ccncc1 [TCMDC-124666] | 1.522
41 | CCn1cc(C=C2Oc3c(ccc(O)c3CN3CCCCC3C)C2=O)c2ccccc21 (stereo not shown) [TCMDC-124886] | 27.57
42 | O=C(Nc1nc2cc(S(=O)(=O)NCCCN3CCOCC3)ccc2n1CCCn1ccnc1)c1ccc(Cl)cc1 [TCMDC-141624] | 31.25
43 | O=C(Nc1cc(C(F)(F)F)ccc1Cl)c1ccc(Cn2cc(Br)cn2)cc1 [TCMDC-124912] | -0.3608
44 | CCn1cc2c3c(cc(C(=O)N[C@@H](Cc4ccccc4)[C@H](O)CNC4CCOCC4)cc31)N(C)S(=O)(=O)CC2 [TCMDC-135785] | -5.565
45 | CCCc1ccc(NC(=O)c2ccc(CN3CCCN(CC4CCCCC4)CC3)cc2)cc1 [TCMDC-136420] | -21.41
46 | COc1ccccc1Nc1nc(C)cc(NCc2ccc(-c3c(C)noc3C)cc2)n1 [TCMDC-133453] | 12.57
47 | COc1ccc(C(=O)Nc2ccc3nc(N4CCCCC4)cc(C)c3c2)cc1[N+](=O)[O-] [TCMDC-125448] | -8.807
48 | CN(c1ccc(NC(=O)CCOc2ccccc2)cc1)C1CCN(Cc2cccc(O)c2)CC1 [TCMDC-134988] | 49.59
49 | O=C(N[C@@H](Cc1ccccc1)C(=O)NC1CCCCCC1)c1ccc(O)c(-c2ccc(Cl)c(Cl)c2)c1 [TCMDC-140845] | 40.83
50 | CC1N=C(N)N=C(N)N1OCc1cccc2ccccc12 (stereo not shown) [TCMDC-131595] | 37.89

Row | Compound | % Inhibition [%]
51 | O=C(Nc1ccc(Cl)c(Cl)c1)Nc1ccc2nccc(N3CCN(Cc4ccccc4)CC3)c2c1 [TCMDC-139649] | 65.98
52 | COC(=O)Cc1ccc(N)c2ccccc12 [TCMDC-139173] | -43.46
53 | CN1CCN(CCCN(Cc2ccc(-c3ccc(CNCc4ccc5c(c4)OCO5)cc3)cc2)C(=O)CCC2CCCC2)CC1 [TCMDC-140561] | 102.2
54 | O=C1CCCN1CCCNCc1ccc(-c2cccc(-c3nc4ccc(F)cc4[nH]3)c2)cc1 [TCMDC-132750] | -14.96
55 | Cc1[nH]c2cc(Cl)ccc2c1C1=CCN(CCCCC2(C)C(=O)Nc3c(F)cccc32)CC1 (stereo not drawn) [TCMDC-140946] | -93.15
56 | Cc1cc(N[C@@H](CC(C)C)C(=O)NCCOc2ccccc2)nc(NCCc2ccccc2)n1 [TCMDC-134871] | 94.75
57 | CCOc1ccccc1CNc1nccc(NCc2ccccc2OC)n1 [TCMDC-135119] | 40.21
58 | CC[C@H](C)CNC(=O)c1ccnc(-c2cccc(CN3CCC(N4CCCC4)CC3)c2)c1 [TCMDC-134244] | 20.81
59 | CCC(C)c1ccc(NC(=O)Nc2ccc(Cn3ncc(N4CCCNCC4)c(Cl)c3=O)cc2)cc1 (stereo not drawn) [TCMDC-133313] | -21.93
60 | Cc1cc(NCCc2cccc(F)c2)nc(/N=C(\N)Nc2cccc(C(F)(F)F)c2)n1 [TCMDC-138508] | 57.1
61 | CN1CCC(C(=O)N(Cc2ccc(-c3ccc(CNCCc4ccc(S(C)(=O)=O)cc4)cn3)cc2)Cc2cccc(F)c2)CC1 [TCMDC-141507] | 85.53
62 | O=C(Nc1ccc(-c2cccc(-c3nc4ccc(C(F)(F)F)cc4[nH]3)c2)cc1)c1ccncc1 [TCMDC-136964] | -22.85
63 | CCCNC(=O)C1Cc2cc(OC)c(OC)cc2C2(N1)C(=O)N(Cc1cccc(OC)c1)c1ccccc12 (stereo not shown) [TCMDC-141464] | 26.41
64 | Cc1ccc(NC(=O)c2ccc3nccnc3c2)cc1OC1CCN(Cc2ccc(F)cc2)CC1 [TCMDC-133748] | -13.13
65 | Oc1cc(Nc2ccnc3cc(-c4ccc(CN5CCCCC5)o4)ccc23)c(Cl)cc1F [TCMDC-138485] | 11.9
66 | CCCC1N=C(N)N=C(N)N1c1ccc(C)cc1 (stereo not shown) [TCMDC-131297] | 8.167
67 | O=C(Nc1cccc(-c2ccc(-c3nc4ccc(F)cc4[nH]3)cc2)c1)c1cccnc1 [TCMDC-136923] | 8.252
68 | C[C@H](Cc1ccc(OCCCCCOc2ccc(C[C@@H](C)NC[C@H](O)c3cccc(Cl)c3)cc2)cc1)NC[C@H](O)c1cccc(Cl)c1 [TCMDC-131563] | 110.4
69 | O=C(Nc1nc2cc(S(=O)(=O)NCCc3ccc(F)cc3)ccc2n1CCCn1ccnc1)c1ccc(Cl)cc1 [TCMDC-141626] | 16.98
70 | Cn1c(NC2=NC3(c4ccccn4)N=C(Nc4nc5ccccc5n4C)NC3(c3ccccn3)N2)nc2ccccc21 (stereo not shown) [TCMDC-139096] | 50.49
71 | COC(=O)c1c(C#N)c(OC)cc(O)c1CSC[C@H](Nc1nc(-c2ccc([N+](=O)[O-])cc2)cs1)C(=O)NCCN1CCCCC1 [TCMDC-138651] | -15.18
72 | O=C(NCC1CCCCC1)c1cc(=O)c2ccccc2o1 [TCMDC-123621] | 8.117
73 | O=C(Nc1ccc(-c2ccccc2)cc1)Nc1ccc2c(c1)CCNCC2 [TCMDC-133729] | 60.87

— article PMC4552634, “A New Set of Chemical Starting Points with Plasmodium falciparum Transmission-Blocking Potential for Antimalarial Drug Discovery” (PLoS ONE, 2015)
